Assay outcomes deposited in PubChem by National Center for Advancing Translational Sciences (NCATS).
Most compounds without a hit are left out; they make up all but 11% or so of the library.
BAZ2B block – inhibitors of human BAZ2B bromodomain; 360,000 tested, 4.4% active; AlphaScreen BAZ2B-H3K14Ac peptide displacement; Potency, µM (top dose mostly 114 µM), without a hit: at the top dose activity change, negative = inhibition, most hits filed as inhibitors; note: potency is the fitted concentration of half-maximal effect; % is set by controls: 0 for no effect and ±100 for the full control effect; nearly all actives have a fitted effect of over 60% in size
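Complex of BAZ2B and biotin-H3K14Ac (50 nM apiece) forms over 30 min at RT, then faces library compounds up to 110 uM for another 30 min; AlphaScreen beads added, 20 min dark incubation, luminescence read.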
HP1b binding inh – HP1-beta chromodomain-methylated histone interaction inhibition. AlphaScreen HP1-beta / biotin-H3K9me3 peptide binding. 390,000 tested, 0.56% active. Potency, µM (doses to about 114 µM), for inactives: top-dose activity change, negative = inhibition, actives largely listed as inhibitors. P83916; note: potency is the fitted concentration of half-maximal effect; nearly all actives have a fitted effect of over 70% in size
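AlphaScreen: HP1-beta (50 nM) preformed 30 min with biotin-H3(1-18)K9me3 peptide (50 nM) in PBS pH 7.4, 0.01% Tween-20. Compound added for 30 min at RT, then streptavidin donor/nickel chelate acceptor beads (10 ug/mL) for 30 min.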
PI5P4K alpha inh – blocks human PI5P4K alpha kinase activity. PI5P4Kalpha enzyme, ADP-Glo luminescence, 60 min; hits give low values. max response, %. 330,000 tested, 1.2% active. P48426; active = max response of -50% or lower; inconclusive = between -30% and -50%; inactive = -30% or higher; note: value at the top dose of about 77 µM; % is set by controls: 0 for no effect and ±100 for the full control effect
Target sequence (P48426 whole entry, looked up): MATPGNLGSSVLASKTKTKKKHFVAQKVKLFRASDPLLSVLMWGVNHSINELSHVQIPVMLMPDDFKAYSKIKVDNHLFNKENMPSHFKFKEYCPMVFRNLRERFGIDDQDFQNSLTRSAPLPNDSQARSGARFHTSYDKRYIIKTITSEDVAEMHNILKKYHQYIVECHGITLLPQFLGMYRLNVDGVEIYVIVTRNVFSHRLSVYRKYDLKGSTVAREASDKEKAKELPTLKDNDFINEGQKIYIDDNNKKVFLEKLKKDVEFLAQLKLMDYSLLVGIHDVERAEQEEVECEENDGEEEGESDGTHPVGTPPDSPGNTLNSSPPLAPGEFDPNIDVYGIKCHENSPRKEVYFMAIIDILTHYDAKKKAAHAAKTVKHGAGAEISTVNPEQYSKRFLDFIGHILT
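Compounds were pin-transferred onto PI5P4Kalpha and substrate in HEPES pH 7.4 buffer with EGTA, CHAPS and 5% DMSO. ATP (5 microM final) started the reaction, which ran 60 minutes at room temperature before ADP-Glo detection.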
G9a inh – G9a (human) methyltransferase inhibition; Q96KQ7; G9a H3K9 monomethylation, AlphaScreen, 2 h; Potency, µM (highest dose often 102 µM), inactives show at the top dose activity, negative = inhibition, actives largely listed as inhibitors; 350,000 tested, 8.8% active; AID 504332; note: potency is the fitted concentration of half-maximal effect; % is set by controls: 0 for no effect and ±100 for the full control effect; nearly all actives have a fitted effect of over 75% in size
Target sequence (Q96KQ7 913-1193 limits assumed): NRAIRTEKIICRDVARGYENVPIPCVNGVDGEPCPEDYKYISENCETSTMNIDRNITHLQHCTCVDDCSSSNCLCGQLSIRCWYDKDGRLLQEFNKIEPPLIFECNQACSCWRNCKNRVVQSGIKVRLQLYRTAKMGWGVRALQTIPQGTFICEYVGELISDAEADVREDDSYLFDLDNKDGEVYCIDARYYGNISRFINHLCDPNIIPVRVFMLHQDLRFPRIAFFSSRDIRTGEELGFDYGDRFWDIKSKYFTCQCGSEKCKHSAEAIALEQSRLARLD
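Signal arises when biotinylated H3K9 peptide, once monomethylated, bridges streptavidin donor and antibody-captured acceptor beads. Enzyme at 20 nM was preincubated 15 min with test compounds; peptide 500 nM and SAM 20 uM then reacted for 2 h.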
JMJD2A Tudor – inhibitors of human JMJD2A Tudor domain | 390,000 tested, 4.4% active | O75164 | AlphaScreen JMJD2A-Tudor / H3K4me3 peptide binding | Potency, µM (highest dose often 114 µM), for the others: at the top dose activity change, negative = inhibition, hits mostly inhibitors; note: potency is the fitted concentration of half-maximal effect; % is set by controls: 0 for no effect and ±100 for the full control effect; nearly all actives have a fitted effect of over 50% in size
L3MBTL1 block – blocks human L3MBTL1 | AlphaScreen L3MBTL1–H3K9me1 peptide binding | AID 485360 | 230,000 tested, 0.66% active | Potency, µM (highest dose often 57.1 µM), for the others: at the top dose activity, negative = inhibition, most hits filed as inhibitors | Q9Y468; note: potency is the fitted concentration of half-maximal effect; % is set by controls: 0 for no effect and ±100 for the full control effect; nearly all actives have a fitted effect of over 60% in size
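L3MBTL1 50 nM + b-AHA-H3(1-15)K9me1 75 nM, 30 min RT; compound added, 30 min RT; streptavidin donor/Ni-chelate acceptor beads 10 ug/mL each final, 30 min RT dark; AlphaScreen read.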
An asterisk follows results filed as active; ? = inconclusive; · = no result given; [ ] = remark or other dose. Unless noted, calls come from the whole dose curve; as a rule, active = well fitted inhibition curve with a large enough effect; inconclusive = small, poorly fitted or top-dose-only effect; inactive = no such curve, though single readings can be large or run the other way.

SMILES	BAZ2B block	HP1b binding inh	PI5P4K alpha inh	G9a inh	JMJD2A Tudor	L3MBTL1 block
CCOc1cc(/C=N/NC(=O)N/N=C/c2ccc(O)c(OCC)c2)ccc1O	·	12%	-19	·	-12%	·
COc1ccc(N2CCN(CC(=O)NC(=O)NC(C)(C)C)CC2)cc1	-13%	15%	2	79µM*	-6%	-5%
Clc1cccc(OCCCN2CCCC2)c1Cl	-31%	?	1	?	20µM*	-3%
CCN(CC)c1nn2c(=O)c(C(=O)NCc3ccc(N(C)C)cc3)cnc2s1	-19%	40%	·	?	-30%	·
CCN(CC(=O)Nc1c(F)cccc1F)C(=O)Cc1ccc2c(c1)CCC2	-6%	?	-26	10µM*	-9%	-3%
COCCCn1cn[nH]c1=S	6%	36%	-6	?	?	·
Cc1ccc(-n2nc(C)c3c(C)c(CCC(=O)NCc4ccccc4Cl)c(C)nc32)cc1	0%	34%	·	3%[59 µM]	-4%	·
COc1ccc(NC(=O)C(OC(=O)CNC(=O)c2ccccc2)c2ccccc2)cc1Cl (stereo not drawn)	·	·	·	·	-23%	·
CCc1nc(N2CCN(CC(=O)NCC3CCCO3)CC2)c(C#N)c2c1COC(C)(C)C2 (stereo not drawn)	50µM*	33%	-2	·	-1%	·
COc1c(C)cccc1C(=O)Nc1ccc(-c2nc3ccccc3s2)c(Cl)c1	5%	7%	·	?	-21%	·
c1ccc(C(CN2CCOCC2)c2ccccc2)cc1	?	?	·	25µM*	4µM*	2%
CN(C)c1ccc(NC(=O)C[n+]2ccccc2)cc1	-26%	-5%	2	50µM*	?	·
O=C(NCc1ccccc1)NC1COc2ccccc2C1 (stereo not drawn)	12%	-27%[57 µM]	·	1%[59 µM]	-8%	·
COc1cnc(-c2ccccn2)nc1Oc1ccc(Cl)c2ccccc12	-37%	19%	15	24%	-35%	-16%
CC(C)C1Cc2c(sc(NC(=S)NC(=O)c3ccccc3)c2C#N)CO1 (stereo not drawn)	11%	52%	4	-25%[59 µM]	-18%	-7%
CCCCSCCCNC(=O)C1CCC(CNS(=O)(=O)c2c(C)cc(C)cc2C)CC1 (stereo not drawn)	-2%	8%	·	1%[59 µM]	-16%	·
CN(C)CCCNc1nc2sc3c(c2c(=O)n1CCc1ccccc1)CCCCC3	?	?	10	45µM*	?	-8%
COc1ccc(-c2cnnc(N/N=C/c3ccc(O)c(O)c3)n2)cc1	45µM*	-33%	-14	-8%	40µM*	?
COc1ccc(-n2nnc(C(=O)Nc3ccccc3F)c2N)cc1	-12%	39%	·	-3%[59 µM]	-6%	·
CCn1cnc2c(Nc3ccc(CC(=O)N=C(N)N)cc3)nc(C#N)nc21	·	·	·	·	-21%	·
CCn1c(SCC(=O)Nc2oc(-c3ccccc3)c(-c3ccccc3)c2C#N)nnc1-c1ccncc1	?	-18%	8	7.9µM*	?	·
COc1ccccc1Cc1nc2ccccc2nc1SCC(=O)N(C)c1ccc(F)cc1	12%	28%[57 µM]	·	-4%[59 µM]	-19%	·
O=C(CSc1nc2c(cnn2-c2ccc(F)cc2)c(=O)[nH]1)Nc1ccc(Br)cc1	-16%	10%	·	-28%[59 µM]	?	·
Cc1ccc(NC(=O)N/C=C/c2ccco2)cc1	79µM*	-11%	·	?	50µM*	?
CC(=O)N1CCc2c(sc(NC(=O)c3ccc([N+](=O)[O-])o3)c2C#N)C1	56µM*	?	?	2.8µM*	?	-20%
SMILES	BAZ2B block	HP1b binding inh	PI5P4K alpha inh	G9a inh	JMJD2A Tudor	L3MBTL1 block
CCOc1ccc(OCCCCN2CCCC2)cc1	?	-16%	2	?	45µM*	·
COc1cccc(-c2nnc(SCC(N)=O)n2-c2ccc(Cl)cc2)c1	-7%	24%	·	28µM*	-11%	-3%
Cc1ccc(C)c(NC(=O)CSc2n[nH]c(-c3ccccn3)n2)c1	4.5µM*	15%	-1	61%	1.3µM*	·
Cc1ccccc1C(=O)Nc1cccc(NC(=O)c2ccc(C(C)(C)C)cc2)c1	-4%	20%	·	-43%[59 µM]	-17%	·
Cc1ccc(Nc2c(-c3ccccc3)nc3cnccn23)cc1	-12%	36%	-9	10%	10%	·
O=C(NCc1ccccc1F)C1CCN(Cc2cc3ccccc3n2Cc2cccc(Cl)c2)CC1	-19%	24%	·	-1%[59 µM]	-14%	·
Cc1ccc(S(=O)(=O)CNC(=S)c2cccc(Cl)c2)cc1	-36%	-15%	-12	?	-15%[57.1 µM]	5%
COc1cc(/C=c2/sc3nc(-c4ccccc4)c(-c4ccccc4)n3c2=O)cc(OC)c1OC	-36%	-8%	7	?	-17%	-11%
COc1ccc2oc(C(=O)OCC(=O)N(C)CC(=O)Nc3ccc(C)cc3)c(C)c2c1	4%	18%	-3	50µM*	-13%	-2%
FC(F)(F)c1cccc(N2CCN(Cc3nnc(-c4ccc5c(c4)OCO5)o3)CC2)c1	-37%	35%	·	2%[59 µM]	?	·
O=C(NCCOc1cccc(Cl)c1Cl)c1cc(-n2cnnc2)ccc1Cl	12%	29%	·	20%[2.33 µM]	-17%	-5%
CCOC(=O)COc1ccccc1C1C(C(=O)OC)=C(C)NC2=C1C(=O)c1ccccc12 (stereo not drawn)	40µM*	?	·	13µM*	40µM*	·
Cc1ccc(-c2nnc(Nc3cccc(C(F)(F)F)c3)c3ccccc23)cc1S(=O)(=O)N1CCOCC1	-13%	23%	·	2%[59 µM]	-10%	·
Cn1c2c(c3ccccc31)CCN(CCCCN1CCN(c3ccccc3)CC1)C2=O	·	?	12	·	50µM*	·
CS(=O)(=O)c1ccc(C(=O)OCC(=O)N2CCCC2)cc1[N+](=O)[O-]	·	37%	·	·	-19%	·
Cc1ccc(-n2cc(C(C)(C)C)[nH]c2=S)cc1	?	?	-10	-12%[2.33 µM]	45µM*	-1%
O=C1NN(c2ccccc2)C(=O)/C1=C\c1ccccc1OCC(=O)N1CCOCC1	-31%	26%	·	45µM*	-2%	-4%
O=C(NNS(=O)(=O)c1ccc(Br)cc1)c1ccncc1	-28%	5%	·	39%[0.501 µM]	?	4%
Cc1cnc2c(C(=O)O)cnn2c1	?	?	0	56µM*	?	·
CCOC(=O)C1CCN(S(=O)(=O)CCNC(=O)c2cccc(OC)c2)CC1	-1%	11%	2	18µM*	-12%	8%
OC(COc1ccc(Br)cc1)CN1CCC(Cc2ccccc2)CC1 (stereo not drawn)	-24%	37%	-5	79µM*	-8%	·
CN=c1scc(C)n1/N=C/c1cc(Br)c(O)c(Br)c1	35µM*	-10%	5	11µM*	?	-22%
Nc1nnc(-c2ccc(Cl)c(Cl)c2)s1	-14%	20%	2	45µM*	-5%	?
